Reference: PubChem BioAssay (NCI)
Compounds without any hit were thinned out: in the full panel of roughly 83,000, 20% have a hit.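 Compound tested at a single concentration for 48 hours in 96-well plates; a percent growth value below 10 was scored as active.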 A number with no mark means an inactive call. Active and inactive are the calls of the source.

Experiments:
Test in all cases: NCI-60 one-dose screen, 48 h (100 = growth as untreated, 0 = no growth, -100 = all killed)
Conditions in all cases: 10 µM
SR leukemia = tested on: SR leukemia
RPMI-8226 leukemia = tested on: RPMI-8226 leukemia
OVCAR-8 ovarian = tested on: OVCAR-8 ovarian
OVCAR-5 ovarian = tested on: OVCAR-5 ovarian
OVCAR-4 ovarian = tested on: OVCAR-4 ovarian
SK-OV-3 ovarian = tested on: SK-OV-3 ovarian
IGROV1 ovarian = tested on: IGROV1 ovarian
OVCAR-3 ovarian = tested on: OVCAR-3 ovarian
HS 578T breast = tested on: HS 578T breast
NCI/ADR-RES ovarian = tested on: NCI/ADR-RES ovarian
T-47D breast = tested on: T-47D breast
MDA-MB-435 melanoma = tested on: MDA-MB-435 melanoma
SW-620 colon = tested on: SW-620 colon
MCF7 breast = tested on: MCF7 breast
HCT-116 colon = tested on: HCT-116 colon
KM12 colon = tested on: KM12 colon
HCC-2998 colon = tested on: HCC-2998 colon

Row | SMILES | growth (SR leukemia) | growth (RPMI-8226 leukemia) | growth (OVCAR-8 ovarian) [%] | growth (OVCAR-5 ovarian) [%] | growth (OVCAR-4 ovarian) [%] | growth (SK-OV-3 ovarian) | growth (IGROV1 ovarian) [%] | growth (OVCAR-3 ovarian) | growth (HS 578T breast) [%] | growth (NCI/ADR-RES ovarian) | growth (T-47D breast) | growth (MDA-MB-435 melanoma) | growth (SW-620 colon) | growth (MCF7 breast) [%] | growth (HCT-116 colon) | growth (KM12 colon) [%] | growth (HCC-2998 colon) [%]
1 | Cc1ccc(NCCN(C)CC(C)O)c2c(=O)c3ccc(Cl)cc3sc12 (configuration not stated) | -28.9% (active) | -8.72% (active) | 58.1 | 77.9 | 67.9 | 91.6% | 39.8 | 73.3% | 58.6 | 57.8% | 49.7% | -49% (active) | -46.4% (active) | 17.4 | -48.8% (active) | 43.7 | 
2 | N#Cc1cnn(C(=O)c2nn(-c3ccc(Cl)cc3)cc2O)c1N | -35.5% (active) | -37% (active) | 10.1 | 30.6 | 18.8 | 8.44% (active) | 12.5 | -0.517% (active) | 75.9 | 3.25% (active) | 3.29% (active) | 19.1% | 38% | 10.9 | 6.75% (active) | 19.1 | 
3 | CCN(CC)CCOc1ccc2c(c1O)C(=O)c1ccccc1C2=O | 63.5% | 90.3% | 62.4 | 104 | 85.5 | 77.6% | 97.3 | 94.7% | 84.6 | 72% | 97.2% | 94.5% |  | 82.1 | 44.9% | 98 | 96.7
4 | S=C1N(c2ccccc2)CN(C2CCCCC2)CN1c1ccccc1 | 102% | 103% | 75 | 104 | 96.5 | 117% | 95.9 | 106% | 63.2 | 103% | 94.3% |  |  | 88.7 | 102% | 110 | 
